Assay outcomes: PubChem BioAssay, several laboratories
Cardiac RTF inh = cardiac RTF calcium desensitization; P19429+P45379; IANBD-labeled cardiac RTF, Ca2+ fluorescence; inhibition, % at 7.15 µM; 340,000 compounds, 0.12% hits;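 active = inhibition above the mean inhibition of all tested compounds plus 3 SD, cut at about 17% in these data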;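 also: assay run at fixed EC70 calcium of 1.6 mM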
E coli Lon inh = E. coli protease La inhibition. purified E. coli Lon protease, fluorescence polarization. 360,000 compounds, 0.42% hits. AID 602123. inhibition, % at 7.94 µM; in the data active = inhibition above about 13%, passing the limit was not always enough;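 also: 0% = enzyme with probe and DMSO and 100% = no enzyme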
Target sequence (P0A9M0 whole entry, looked up): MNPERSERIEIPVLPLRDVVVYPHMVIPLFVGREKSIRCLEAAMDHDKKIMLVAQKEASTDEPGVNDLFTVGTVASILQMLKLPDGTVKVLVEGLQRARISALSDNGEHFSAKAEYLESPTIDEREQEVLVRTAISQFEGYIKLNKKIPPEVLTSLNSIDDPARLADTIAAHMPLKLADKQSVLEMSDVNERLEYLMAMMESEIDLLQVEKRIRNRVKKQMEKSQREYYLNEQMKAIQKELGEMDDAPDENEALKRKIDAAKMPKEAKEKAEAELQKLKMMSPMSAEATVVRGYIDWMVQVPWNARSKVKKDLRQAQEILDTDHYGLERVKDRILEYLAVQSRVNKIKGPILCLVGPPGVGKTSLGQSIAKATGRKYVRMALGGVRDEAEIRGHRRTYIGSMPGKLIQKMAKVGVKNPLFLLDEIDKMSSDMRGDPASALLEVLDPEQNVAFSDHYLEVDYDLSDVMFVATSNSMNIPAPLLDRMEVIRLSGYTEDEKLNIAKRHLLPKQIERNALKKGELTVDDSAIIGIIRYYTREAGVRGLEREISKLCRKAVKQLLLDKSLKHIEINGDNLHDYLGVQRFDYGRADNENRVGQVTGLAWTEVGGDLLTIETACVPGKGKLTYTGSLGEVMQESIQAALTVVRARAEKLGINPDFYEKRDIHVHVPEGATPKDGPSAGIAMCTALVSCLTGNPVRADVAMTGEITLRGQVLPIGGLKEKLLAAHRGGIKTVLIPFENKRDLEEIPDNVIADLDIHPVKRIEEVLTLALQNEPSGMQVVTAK
cardiac RTF act = cardiac RTF calcium sensitization. 340,000 compounds, 0.24% hits. IANBD-labeled TnC RTF fluorescence at EC20 calcium; 0% EC20 calcium, 100% full calcium. AID 493008. P19429+P45379. activation, % at 7.2 µM;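 active = activation above the mean over all tested compounds plus 3 SD, cut at about 30% in these data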;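 also: rise in fluorescence read as greater calcium sensitivity of cardiac thin filaments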
Keap1 Nrf2 FP = disrupts human Keap1 binding to Nrf2 peptide; Q14145; inhibition, % at 9.4 µM; Keap1 Kelch-Nrf2 peptide fluorescence polarization, 1536-well; AID 504523; 340,000 compounds, 0.15% hits; in the data active = inhibition above about 12%;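 also: human Keap1 Kelch domain with fluorescein labeled Nrf2 9mer peptide probe; 0% = neutral control wells and 100% = peptide positive control; higher means more block of Keap1 binding to Nrf2 peptide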
C-LANA FP = inhibitors of KSHV LANA C-terminal domain DNA binding; MBP-C-LANA/FAM-LBS DNA binding, fluorescence polarization; inhibition, % at 9 µM; 340,000 compounds, 0.078% hits; AID 504423;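 active = highest replicate inhibition at or above 60% at 9 µM, even if other replicates fall short; inactive = all replicates below 60% inhibition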;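 also: 0% = neutral control wells and 100% = 4 µM acridine orange control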
Keap1 Kelch bind = Keap1 (human) Kelch domain binding | shares compounds with Keap1 Nrf2 FP | Keap1 Kelch thermal shift, delta Tm; hits give high values | max delta Tm, degrees C | 400 compounds, 8% hits | AID 651823; in the data active = max delta Tm above about 0.48 degrees C
Dye-only ctr = counter-screen for Keap1 thermal shift hits: dye-only artifacts; shares compounds with Keap1 Nrf2 FP; Sypro Orange dye-only thermal melt, no protein, delta Tm; top dose 26 µM; delta Tm, degrees C (test concentration not listed); 140 tested, under 10 active; AID 651858;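 active = at highest dose tested, delta Tm positive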
E coli Lon conf = confirmation of E. coli Lon protease inhibitors. purified E. coli Lon, fluorescence polarization. shares compounds with E coli Lon inh. inhibition, % at 7.94 µM. AID 602230. 1,400 compounds, 31% hits; in the data active = inhibition above about 16%;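 also: 0% = enzyme with probe and DMSO and 100% = no enzyme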
* marks the source's active call; other numbers are inactive results. This is a sample that favours compounds with a hit; in the whole collection about 0.82% have one here.

O=c1[nH]c(-[n+]2ccccc2)c(/C=N/NC([S-])=Nc2ccccc2)s1 was read as Cardiac RTF inh -37.8, E coli Lon inh 94.1*, cardiac RTF act 21.3, Keap1 Nrf2 FP 17.0*, C-LANA FP 25.9, Keap1 Kelch bind -0.07 and E coli Lon conf 2.2.
For CS(=O)(=O)Oc1ccc2c(c1)O/C(=C\c1cccnc1)C2=O the results were Cardiac RTF inh -2.6, E coli Lon inh 6.5, cardiac RTF act 0.7, Keap1 Nrf2 FP 0.8 and C-LANA FP -2.0.
Screening C[C@H]1CN([C@@H](C)CO)C(=O)Cc2cc(NC(=O)Cc3ccccc3)ccc2O[C@H]1CN(C)C(=O)Nc1cccc2ccccc12 returned Cardiac RTF inh -25.8, E coli Lon inh -5.5, cardiac RTF act -0.5, Keap1 Nrf2 FP -0.8 and C-LANA FP -3.4.
`Cc1[nH]nc2c1C(CC(C)C)C(C#N)=C(N)O2` (stereo unspecified) gave E coli Lon inh 3.9, Keap1 Nrf2 FP 46.2*, C-LANA FP 28.4, Keap1 Kelch bind -0.17 and Dye-only ctr -32.9.
`O=C(NCCc1ccc(O)c(Br)c1)c1ccc(Br)o1` gave E coli Lon inh -6.3.
Screening Nc1c(Cl)ncnc1NCc1ccccc1 returned Cardiac RTF inh -6.5, E coli Lon inh -7.5, cardiac RTF act -0.3, Keap1 Nrf2 FP 30.7*, C-LANA FP 28.1 and Keap1 Kelch bind 0.
`CN(C)CCNC(=O)c1c(NC(=O)c2ccccc2)sc2c1CCCC2` gave Cardiac RTF inh -3.7, E coli Lon inh -12.4, cardiac RTF act 5.3, Keap1 Nrf2 FP 16.8* and Keap1 Kelch bind -0.15.
O=c1[nH]c(/C=C/c2cccc3ccccc23)nc2ccccc12 was read as Cardiac RTF inh -13.1, E coli Lon inh 1.2, cardiac RTF act -1.0, Keap1 Nrf2 FP 16.6*, C-LANA FP 34.8, Keap1 Kelch bind -0.02 and Dye-only ctr -21.9.
`COc1cc(CN(C)C(C)C(=O)Nc2ccc([N+](=O)[O-])cc2Cl)ccc1OC(F)F` (stereo unspecified) gave Cardiac RTF inh 2.0, E coli Lon inh 4.3, cardiac RTF act 1.5, Keap1 Nrf2 FP -3.6 and C-LANA FP 0.3.
Screening Cc1cc(C)c[n+](-c2[nH]c(=O)sc2/C=N/NC([S-])=Nc2ccccc2)c1 returned Cardiac RTF inh -73.3, E coli Lon inh 69.5*, cardiac RTF act 74.8*, Keap1 Nrf2 FP 26.0*, C-LANA FP 36.5, Keap1 Kelch bind -0.05, Dye-only ctr -27.2 and E coli Lon conf 75.7*.
`CCc1ccc[n+](-c2[nH]c(=O)sc2/C=N/NC([S-])=Nc2ccccc2)c1` gave Cardiac RTF inh -99.3, E coli Lon inh 104.8*, cardiac RTF act 85.1*, Keap1 Nrf2 FP 49.4*, C-LANA FP 89.3*, Keap1 Kelch bind -0.11, Dye-only ctr -25 and E coli Lon conf 129.5*.
`N#C/C(=C\c1ccc[nH]1)C(=O)N1CCCCC1` gave E coli Lon inh 2.2, Keap1 Nrf2 FP 58.3* and Keap1 Kelch bind -0.17.
CCC(c1nnnn1-c1ccc2c(c1)OCCO2)N1CCN(c2ccc(C(F)(F)F)cc2[N+](=O)[O-])CC1 (stereo unspecified) was read as E coli Lon inh -5.2.
For O=C1NC(=O)/C(=C/c2ccccc2Cl)N1 the results were Cardiac RTF inh -5.5, E coli Lon inh 2.5, cardiac RTF act 3.2, Keap1 Nrf2 FP 112.0*, C-LANA FP -1.4 and Keap1 Kelch bind -0.15.
`Cc1ccc(C(=O)CSc2nnc(N)s2)c(C)c1` gave Cardiac RTF inh 12.0, E coli Lon inh 5.0, cardiac RTF act 4.8, Keap1 Nrf2 FP -2.2 and C-LANA FP -0.4.
`Cc1ccc(Nc2nc(N)nc(N)c2N=O)cc1Cl` gave E coli Lon inh -0.4.
For Cc1snc(S(=O)(=O)/C(C#N)=N/Nc2cccc(C(F)(F)F)c2)c1C#N the results were Cardiac RTF inh 0.4, E coli Lon inh -0.8, cardiac RTF act -13.8, Keap1 Nrf2 FP 12.1*, C-LANA FP -2.1 and Keap1 Kelch bind 0.19.
For O=c1nc(Nc2ccccc2)sc2ccc([N+](=O)[O-])cc12 the results were Cardiac RTF inh 3.3, E coli Lon inh -5.7, cardiac RTF act 4.5, Keap1 Nrf2 FP -2.3 and C-LANA FP -2.0.
Screening COc1cc2oc(=O)cc(CN3CCCCC3)c2cc1Cl returned E coli Lon inh -9.3.
CCCN(CCC)S(=O)(=O)c1ccc(C(=O)OCCN2C(=O)c3cccc4c(N5CCOCC5)ccc(c34)C2=O)cc1 was read as Cardiac RTF inh -28.9, E coli Lon inh -43.8, cardiac RTF act 51.5*, Keap1 Nrf2 FP 39.0*, C-LANA FP 64.0, Keap1 Kelch bind -0.08 and Dye-only ctr -4.01.
Screening COC(=O)[C@]12CCCCC=C1N(Cc1ccccc1)C(=O)[C@H](CC(=O)NCCc1ccccc1OC)C2 returned E coli Lon inh 0.7.
For COc1ccc(N=Nc2ccc(N)nc2N)cc1 the results were Cardiac RTF inh -0.4, E coli Lon inh -13.1, cardiac RTF act -5.7, Keap1 Nrf2 FP -2.8 and C-LANA FP 0.0.
Screening CC(=O)N1CC(C(=O)Nc2ccc3c(c2)OCO3)Oc2ccccc21 (stereo unspecified) returned Cardiac RTF inh -8.0, E coli Lon inh 2.2, cardiac RTF act -5.0, Keap1 Nrf2 FP -3.9 and C-LANA FP -2.3.
For Cc1cc[n+](-c2[nH]c(=O)sc2/C=N/NC([S-])=Nc2ccccc2)cc1 the results were Cardiac RTF inh -83.2, E coli Lon inh 63.3*, cardiac RTF act 41.8*, Keap1 Nrf2 FP 31.7*, C-LANA FP 48.0, Keap1 Kelch bind 0.09 and E coli Lon conf 53.4*.
Screening CCN(CC(=O)Nc1c(F)cccc1F)C(=O)c1ccc2ccccc2n1 returned Cardiac RTF inh -10.9, E coli Lon inh -3.5, cardiac RTF act -11.3, Keap1 Nrf2 FP -2.7 and C-LANA FP -0.4.
